Bioassay records from PubChem BioAssay.
The full list was thinned out, with hits kept by preference.
Dicer inh: human Dicer pre-microRNA cleavage inhibition; cat-ELCCA pre-miR-21 Dicer processing, chemiluminescence; active compounds read high; actives 6% (n = 47,000); z-score at 25 µM; Q9UPY3; in the data active = z-score above about 3, passing the limit was not always enough;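 also: plate controls were vehicle for no effect and no enzyme for full effect; higher signal means more uncleaved substrate so more Dicer inhibition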
* hit, by the source's call.

O=C1C(O)=C(C(=Nc2ccccc2)c2ccccc2)C(=O)N1c1ccc(Cl)cc1 was read as Dicer inh 1.12.
Screening COc1cc2c(cc1OC)C1=C(C#N)CN(c3ccc(C)c(C)c3)CN1CC2 returned Dicer inh 4.51*.
Cc1ccc(Cl)c(Nc2ccccc2C(=O)O)c1Cl was read as Dicer inh -0.38.
Screening CC1CC(=O)N(C)c2ccccc2S1(=O)=O (stereo unspecified) returned Dicer inh 3.95*.
For O=c1sc(-c2ccccc2)ncc1-c1ccccc1 the results were Dicer inh -0.08.
Screening COc1ccc(-c2nc(C#N)c(N3CCCCC3)o2)cc1 returned Dicer inh -0.28.
For CC(C)(C)c1cc(C(=O)NN)n(Cc2ccccc2)n1 the results were Dicer inh 0.16.
`CCOC(=O)c1cnc2cc(Cl)c(F)cc2c1OCC` gave Dicer inh 1.89.
For COc1cccc(OCC(O)CN2CC(C)OC(C)C2)c1 (stereo unspecified) the results were Dicer inh 0.99.
CC1=C(C(=O)OC(C)C)C(c2cc3c(cc2Cl)OCO3)C2=C(CC(c3ccccc3)CC2=O)N1 (stereo unspecified) was read as Dicer inh 2.69.
C=CCNc1nc(C)nc2c1sc1nc3c(cc12)COC(C)(C)C3 was read as Dicer inh 1.79.
Screening FC(F)(F)c1cccnc1NCCNc1ncnc2scc(-c3ccccc3)c12 returned Dicer inh -1.29.
For COc1ccc(C2C(C#N)=C(N)OC3=C2C(=O)CC(C)(C)C3)cc1OCc1ccccc1 (stereo unspecified) the results were Dicer inh 3.02*.
`Cc1ccc(C(=O)n2nc(C)c(Sc3nccn3C)c2C)cc1` gave Dicer inh -0.79.
`O=C(CSc1nnc(SCC(=O)c2cccc([N+](=O)[O-])c2)s1)c1cccc([N+](=O)[O-])c1` gave Dicer inh -0.55.
`O=C(c1cccc([N+](=O)[O-])c1)c1cc2cc(Br)cc(Br)c2o1` gave Dicer inh 0.51.
Screening O=C(CC1SC(=Nc2ccc(O)cc2)NC1=O)Nc1ccc(Br)cc1 (stereo unspecified) returned Dicer inh 3.78*.
Screening Cc1ccc(S(=O)(=O)N2CCN(Cc3ccc4c(c3)OCO4)CC2)cc1 returned Dicer inh 7.36*.
For N#CC1=C2N=C(N)c3ccccc3N2C2=C(C(=O)CC(c3ccccc3)C2)C1c1cccnc1 (stereo unspecified) the results were Dicer inh 1.47.
For NC1=NC(c2ccco2)n2c(nc3ccccc32)N1 (stereo unspecified) the results were Dicer inh 1.09.
CCn1c(SCC(=O)c2ccccc2)nc2sc3c(c2c1=O)CCC3 was read as Dicer inh -1.03.
Screening Cc1ccc(Cn2c(NCc3cccnc3)nc3c2c(=O)n(C)c(=O)n3C)cc1 returned Dicer inh 1.79.
CC1=C(C(=O)OCc2ccccc2)C(c2ccc3ccccc3c2)N(C)C(=O)N1C (stereo unspecified) was read as Dicer inh -0.4.
For O=C(NCc1ccco1)Oc1ccccc1 the results were Dicer inh 1.21.
CCOc1ccc(/C(O)=C2/C(=O)C(=O)N(CCN(C)C)C23C(=O)N(C)c2ccccc23)cc1 (stereo unspecified) was read as Dicer inh 1.82.
Cc1nc2ccccc2c2c1C(=O)N(c1cccc(C(=O)OCC(=O)C(C)(C)C)c1)C2=O was read as Dicer inh -1.54.
`N/C(=N\NS(=O)(=O)c1cc(C(F)(F)F)cc(C(F)(F)F)c1)c1ccccn1` gave Dicer inh 1.01.
Screening O=C(Nc1cccc2cccnc12)c1ccco1 returned Dicer inh -2.82.
For Cc1cc2nc(-c3cccc(N)c3)oc2cc1C the results were Dicer inh 0.66.
CC(=O)n1nccc1-c1sc(COc2cccc(Cl)c2)nc1C was read as Dicer inh -0.39.
For Clc1ccc(/C=N/Nc2cc(-c3ccccc3)nc3ncnn23)c(Cl)c1 the results were Dicer inh 1.69.
Screening Cc1ccc2oc(-c3cccc(N)c3)nc2c1 returned Dicer inh 1.5.
Screening COc1ccc(S(=O)(=O)N2CCN(C)CC2)c2ccccc12 returned Dicer inh 6.13*.
For OC1=CONN1c1cccc2ncccc12 the results were Dicer inh 3.24*.
Cc1ccc2c(c1)-c1cc(C)nn1C(c1ccccc1O)N2 (stereo unspecified) was read as Dicer inh -0.25.
O=c1ccccn1CCOc1ccc(Cl)cc1 was read as Dicer inh 1.01.
Screening CC(=O)Nc1nc(-c2ccc3ccccc3c2)cs1 returned Dicer inh 0.21.
For Cn1c(-c2ccc(Cl)cc2)cnc1NCc1cccc(F)c1 the results were Dicer inh 2.4.
Screening CN(C)/C=C1\CSc2ccc(Cl)cc2C1=O returned Dicer inh -0.06.
CCOC(=O)/C(C#N)=C/NCCc1ccc(Cl)cc1 was read as Dicer inh 0.35.
For CCOC(=O)c1c(CS(=O)Cc2ccc(Cl)cc2)oc2c(F)c(F)c(F)c(F)c12 (stereo unspecified) the results were Dicer inh -0.3.
Clc1ccc(-c2nc3cc(NCc4cccs4)ccc3o2)cc1 was read as Dicer inh -0.22.
For CS/C(=C\C(=O)c1cccs1)NCc1ccccc1 the results were Dicer inh -1.42.
Screening Cc1ccc2[nH]c3c(N4CCCCC4)ncnc3c2c1 returned Dicer inh 2.89.
For O=C(Nc1ccccc1)NC1CCS(=O)(=O)C1 (stereo unspecified) the results were Dicer inh 2.82.
CCOC(=O)C1=NN(c2ccc(C)cc2)C2C(=O)N(c3ccc(Br)cc3)C(=O)C12 (stereo unspecified) was read as Dicer inh 1.16.
`CC(=O)N1CCN(CCn2c(C)c3c(=O)n(-c4nc5ccccc5s4)[nH]c3cc2=O)CC1` gave Dicer inh -0.51.
Cc1cccc(NC(=O)Nc2cccs2)n1 was read as Dicer inh 1.58.
Screening Nc1cccc(-c2nc3cc(Cl)ccc3o2)c1 returned Dicer inh 4.51*.
For COc1ccc2c(c1)c(C(=O)CNc1nc(C)cs1)c(C)n2C the results were Dicer inh 1.61.
`CCC(C)OC(=O)C(C)Oc1ccc2c(=O)c(Oc3ccccc3Cl)coc2c1` (stereo unspecified) gave Dicer inh -0.01.
For CCCCN1C(=O)C2(/C(=C(/O)c3ccc(F)cc3)C(=O)C(=O)N2CCCN(C)C)c2ccccc21 (stereo unspecified) the results were Dicer inh 1.17.
`COc1ccc(Nc2nc(NC(=O)Nc3ccc(Cl)cc3)n[nH]2)cc1` gave Dicer inh 10.1*.
Cc1onc(-c2c(Cl)cccc2Cl)c1C(=O)OC(Cc1ccccc1)C(F)(F)F (stereo unspecified) was read as Dicer inh -0.42.
For O=C1CC(NC2CCN(c3ccc(Cl)nn3)CC2)C(=O)N1c1ccc(F)cc1 (stereo unspecified) the results were Dicer inh 0.4.
For CSC(=S)NNC(=O)c1cc(C)[nH]n1 the results were Dicer inh 0.31.
For O=C1OC(Nc2ccc([N+](=O)[O-])cn2)c2ccccc21 (stereo unspecified) the results were Dicer inh -0.83.
Screening CCOC(=O)c1sc2sc(C(=O)OCC)c(C)c2c1C returned Dicer inh 8.06.
For CN(C)c1ccc(C=C(c2ccc(N)cc2)c2ccc(N)cc2)cc1 the results were Dicer inh 6.36*.
For COCCNC(=O)CN1C(=O)c2ccccc2S1(=O)=O the results were Dicer inh 2.98.
`CCC(C)OC(=O)C(C)Oc1ccc2c(=O)c(Oc3ccc(C)cc3)coc2c1` (stereo unspecified) gave Dicer inh 4.2*.
For CCOC(=O)C1=C(N)Oc2cc(O)ccc2C1c1ccc(F)cc1F (stereo unspecified) the results were Dicer inh 0.45.
`Cc1ccc(-c2nnnn2-c2ccccc2C(F)(F)F)cc1` gave Dicer inh -0.51.
